Active and inactive are the calls of the source.
Experiments:
[1] = biological target: Albumin (Bos taurus) (UniProt P02769); experiment: bovine serum albumin binders on microarray, profiling panel, artefact control for SMM control protein annotation, biochemical, small-molecule microarray, Alexa647 label, 635/667 nm fluorescence (AID 1118); conditions: BSA-A647 binding, fluorescence 635 nm, higher = more signal;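 further: score merges 667 nm emission intensity and signal-to-noise per printed compound spot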
[2] = small-molecule microarray binders of probe aXIP, primary screen, biochemical, NeuroSMM set, 635/667 nm fluorescence (AID 1119); conditions: higher = more signal, called active from +8 up or from −8 down;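 further: probe is the protein aXip251-270 applied at 1 µg/mL to compound-printed slides; binding of probe to printed compounds measured as 667 nm fluorescence plus signal to noise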
[3] = small-molecule binders of probe aNOTCH3, primary screen, biochemical, small-molecule microarray, 635/667 nm fluorescence (AID 1120); conditions: higher = more signal;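 further: probe is a biotin-tagged antibody raised against NOTCH3 rather than NOTCH3 protein; score merges spot fluorescence near 667 nm with spot signal to noise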
[4] = small-molecule binders of probe aNOTCH2, primary screen, biochemical, small-molecule microarray, 635/667 nm fluorescence (AID 1121); conditions: higher = more signal;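 further: score merges feature fluorescence read at 667 nm with its signal to noise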
[5] = biological target: Carbonic anhydrase 2 (Homo sapiens) (UniProt P00918); experiment: CAII small-molecule binders, profiling panel, biochemical, small-molecule microarray, Alexa647-labelled CAII (AID 1122); conditions: CAII-A647 binding fluorescence, higher = more signal
[6] = COS7 lysate on small-molecule microarray, probe aHis, 635 nm (AID 1123); conditions: COS7 cell lysate, fluorescence, higher = more signal;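 further: z-score combines 667nm fluorescence intensity with signal-to-noise per printed compound spot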
[7] = compound binding in COS7 lysate, probe aLAP1, primary screen, cell lysate, small-molecule microarray (AID 1124); conditions: probe aLAP1, fluorescence, higher = more signal;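 further: lysate comes from COS7 cells expressing LAP1 and is applied at 0.3 µg/mL; score merges spot fluorescence near 667 nm with signal-to-noise over triplicate slides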
[8] = system: Sam68 (KHDRBS1); experiment: Sam68 small-molecule binders, primary screen, biochemical, small-molecule microarray, 635 nm fluorescence (AID 1125); conditions: small-molecule microarray binding, higher = more signal;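 further: score merges 667 nm channel intensity with signal to noise over triplicate slides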
[9] = system: Chordin-like protein 2 (CHRDL2); experiment: CHRDL2 small-molecule binders, primary screen, biochemical, small-molecule microarray, 635 nm fluorescence (AID 1126); conditions: small-molecule microarray binding, fluorescence 635 nm; higher = more signal;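 further: printed compound slides probed with Chrdl2 protein at 4 µg/mL for 1 h at 4 C; score merges 667 nm emission intensity with signal to noise over three replicate slides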
[10] = biological target: Concanavalin-A (Canavalia ensiformis) (UniProt P02866); experiment: ConA small-molecule binders, primary screen, artefact control for SMM control protein annotation, biochemical, small-molecule microarray, Alexa647 label, 635 nm (AID 1127); conditions: ConA-A647 binding fluorescence, higher = more signal;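 further: z combines 667 nm emission intensity with signal-to-noise across three replicate slides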
[11] = anti-His antibody binders, primary screen, artefact control for SMM control protein annotation, biochemical, small-molecule microarray, 635 nm fluorescence (AID 1128); conditions: anti-His Alexa647 antibody binding, higher = more signal;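 further: score merges feature fluorescence with signal-to-noise for each printed compound spot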
[12] = system: Human papillomavirus type 1a E7 protein (residues 1-88); experiment: HPV1a E7 small-molecule binders, primary screen, biochemical, small-molecule microarray, residues 1-88, 635 nm (AID 1129); conditions: small-molecule microarray binding, fluorescence 635 nm; higher = more signal
[13] = biological target: Focal adhesion kinase 1 (Homo sapiens) (UniProt Q05397); experiment: small-molecule microarray binders of FAK, primary screen, biochemical, 635/667 nm fluorescence, BSA, DTT (AID 1130); conditions: PTK2 binding, 635 nm fluorescence, higher = more signal;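 further: composite of spot emission at 667 nm and signal to noise over triplicate slides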
[14] = system: Fibrinogen (Alexa647-labelled); experiment: fibrinogen binders on compound microarrays, profiling panel, artefact control for SMM control-protein annotation, biochemical, small-molecule microarray, 635/667 nm fluorescence (AID 1131); conditions: fibrinogen-A647 binding fluorescence, higher = more signal;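 further: z-score merges 667 nm fluorescence with per-spot signal-to-noise over triplicate slides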
[15] = biological target: Follistatin (Homo sapiens) (UniProt P19883); experiment: follistatin binders on small-molecule microarrays, primary screen, biochemical, small-molecule microarray, 635/667 nm fluorescence (AID 1132); conditions: FST binding, 635 nm fluorescence, higher = more signal
[16] = biological target: Fibroblast growth factor 2 (Homo sapiens) (UniProt P09038); experiment: FGF2 binders on small-molecule microarrays, primary screen, biochemical, small-molecule microarray, 635/667 nm fluorescence (AID 1133); conditions: small-molecule microarray binding, FGF2, fluorescence 635/667; higher = more signal
[17] = mitochondrial membrane potential change in A549 cells, profiling panel, cell-based, JC-1 fluorescence, basal, 24 h, 100 nL (AID 1138); conditions: higher = more signal;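 further: A549 lung adenocarcinoma cells under basal conditions with no added stimulus; test concentration not given here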
[18] = system: Lefty1; experiment: Lefty1 binders on small-molecule microarrays, primary screen, biochemical, small-molecule microarray, 635/667 nm fluorescence (AID 1139); conditions: small-molecule microarray binding, fluorescence 635/667; higher = more signal
[19] = system: wheat germ agglutinin (Triticum aestivum), Alexa647-labelled; experiment: wheat germ agglutinin binders on compound microarrays, profiling panel, artefact control for SMM control-protein annotation, biochemical, small-molecule microarray, 635/667 nm fluorescence (AID 1140); conditions: WGA-A647 binding, 635 nm fluorescence, higher = more signal;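 further: score merges 667 nm feature emission with signal to noise over triplicate slides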
[20] = biological target: Luciferin 4-monooxygenase (Photinus pyralis) (UniProt P08659); experiment: firefly luciferase enzyme inhibitors, primary screen, biochemical, luminescence, purified enzyme, 2006 set (AID 1141); conditions: SteadyGlo luminescence, 30 min, higher = more signal, called active from +8 up or from −8 down;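 further: cell-free assay with purified firefly luciferase at 100 ng per well in PBS; test concentration not given here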
Sequence of Luciferin 4-monooxygenase (Photinus pyralis) (P08659 whole entry, looked up): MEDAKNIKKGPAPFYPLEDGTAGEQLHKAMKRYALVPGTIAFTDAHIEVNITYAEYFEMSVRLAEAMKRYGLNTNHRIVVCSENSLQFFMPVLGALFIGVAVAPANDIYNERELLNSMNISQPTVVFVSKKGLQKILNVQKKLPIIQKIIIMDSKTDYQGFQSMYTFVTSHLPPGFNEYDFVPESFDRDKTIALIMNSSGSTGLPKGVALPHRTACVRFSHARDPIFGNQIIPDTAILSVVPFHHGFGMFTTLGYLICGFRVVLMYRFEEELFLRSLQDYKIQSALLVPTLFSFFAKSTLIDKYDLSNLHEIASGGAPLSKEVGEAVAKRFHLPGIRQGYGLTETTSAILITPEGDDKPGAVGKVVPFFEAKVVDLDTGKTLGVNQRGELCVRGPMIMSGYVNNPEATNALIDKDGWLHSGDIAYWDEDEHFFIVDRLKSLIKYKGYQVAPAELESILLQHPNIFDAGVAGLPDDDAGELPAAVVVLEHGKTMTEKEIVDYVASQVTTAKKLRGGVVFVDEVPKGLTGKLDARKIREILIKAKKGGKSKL

Sequence of Concanavalin-A (Canavalia ensiformis) (P02866 whole entry, looked up): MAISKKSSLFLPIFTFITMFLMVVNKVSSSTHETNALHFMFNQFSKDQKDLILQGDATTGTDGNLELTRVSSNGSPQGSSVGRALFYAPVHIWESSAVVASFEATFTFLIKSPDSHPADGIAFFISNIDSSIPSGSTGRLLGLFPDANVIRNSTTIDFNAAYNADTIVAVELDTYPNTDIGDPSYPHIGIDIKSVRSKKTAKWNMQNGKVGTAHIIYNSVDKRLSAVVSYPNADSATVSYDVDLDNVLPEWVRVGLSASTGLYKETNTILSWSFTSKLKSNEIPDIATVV
Sequence of Focal adhesion kinase 1 (Homo sapiens) (Q05397 whole entry, looked up): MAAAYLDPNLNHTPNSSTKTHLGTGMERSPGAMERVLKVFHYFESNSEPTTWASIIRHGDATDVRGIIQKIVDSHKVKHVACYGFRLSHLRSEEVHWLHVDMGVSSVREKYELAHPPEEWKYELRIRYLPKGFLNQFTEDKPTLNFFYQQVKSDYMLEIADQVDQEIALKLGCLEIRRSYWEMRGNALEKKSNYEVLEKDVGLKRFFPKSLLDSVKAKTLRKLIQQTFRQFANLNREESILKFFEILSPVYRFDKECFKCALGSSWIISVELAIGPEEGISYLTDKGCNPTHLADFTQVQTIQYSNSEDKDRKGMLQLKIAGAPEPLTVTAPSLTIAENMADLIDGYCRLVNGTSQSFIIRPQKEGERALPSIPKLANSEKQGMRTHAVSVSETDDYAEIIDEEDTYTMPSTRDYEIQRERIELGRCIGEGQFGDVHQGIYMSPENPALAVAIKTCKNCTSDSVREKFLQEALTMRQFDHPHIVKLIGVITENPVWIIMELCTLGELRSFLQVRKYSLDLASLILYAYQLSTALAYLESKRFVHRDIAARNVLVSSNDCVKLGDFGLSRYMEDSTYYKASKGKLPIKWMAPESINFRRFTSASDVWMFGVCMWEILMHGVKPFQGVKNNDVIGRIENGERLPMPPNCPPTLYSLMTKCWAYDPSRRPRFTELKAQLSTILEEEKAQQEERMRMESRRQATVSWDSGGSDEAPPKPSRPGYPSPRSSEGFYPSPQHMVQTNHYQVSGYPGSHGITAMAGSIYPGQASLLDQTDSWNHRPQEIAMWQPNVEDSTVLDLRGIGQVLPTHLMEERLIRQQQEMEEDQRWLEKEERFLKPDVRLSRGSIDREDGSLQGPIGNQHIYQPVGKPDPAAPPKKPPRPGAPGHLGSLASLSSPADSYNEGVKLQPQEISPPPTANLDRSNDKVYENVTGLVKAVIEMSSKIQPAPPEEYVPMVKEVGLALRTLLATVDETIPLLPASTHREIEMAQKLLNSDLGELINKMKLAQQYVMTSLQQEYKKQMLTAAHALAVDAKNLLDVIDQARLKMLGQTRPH
Sequence of Follistatin (Homo sapiens) (P19883 whole entry, looked up): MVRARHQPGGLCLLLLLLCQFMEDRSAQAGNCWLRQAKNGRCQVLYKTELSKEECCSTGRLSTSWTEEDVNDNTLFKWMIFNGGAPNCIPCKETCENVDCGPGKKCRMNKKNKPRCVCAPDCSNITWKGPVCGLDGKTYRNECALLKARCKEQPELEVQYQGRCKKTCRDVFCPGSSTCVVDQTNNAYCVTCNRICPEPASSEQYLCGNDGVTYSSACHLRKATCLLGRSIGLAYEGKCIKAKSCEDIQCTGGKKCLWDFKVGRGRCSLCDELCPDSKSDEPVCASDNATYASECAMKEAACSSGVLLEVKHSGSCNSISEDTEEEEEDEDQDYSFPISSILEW
Sequence of Albumin (Bos taurus) (P02769 whole entry, looked up): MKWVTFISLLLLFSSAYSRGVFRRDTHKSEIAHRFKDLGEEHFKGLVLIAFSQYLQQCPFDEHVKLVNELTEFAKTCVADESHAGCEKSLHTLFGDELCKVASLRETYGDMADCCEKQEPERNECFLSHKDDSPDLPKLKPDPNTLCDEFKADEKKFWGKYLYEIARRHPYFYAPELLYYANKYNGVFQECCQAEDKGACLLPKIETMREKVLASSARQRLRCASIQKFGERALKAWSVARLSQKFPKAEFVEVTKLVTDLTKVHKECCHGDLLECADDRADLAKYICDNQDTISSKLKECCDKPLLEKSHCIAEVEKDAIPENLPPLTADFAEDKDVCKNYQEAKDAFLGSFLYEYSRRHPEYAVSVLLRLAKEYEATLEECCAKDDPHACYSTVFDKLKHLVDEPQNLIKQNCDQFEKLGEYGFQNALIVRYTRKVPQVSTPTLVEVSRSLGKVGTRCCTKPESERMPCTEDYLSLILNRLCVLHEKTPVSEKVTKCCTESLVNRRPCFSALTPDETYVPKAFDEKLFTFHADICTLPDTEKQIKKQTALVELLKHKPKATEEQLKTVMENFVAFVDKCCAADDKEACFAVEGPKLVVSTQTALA
Sequence of Fibroblast growth factor 2 (Homo sapiens) (P09038 whole entry, looked up): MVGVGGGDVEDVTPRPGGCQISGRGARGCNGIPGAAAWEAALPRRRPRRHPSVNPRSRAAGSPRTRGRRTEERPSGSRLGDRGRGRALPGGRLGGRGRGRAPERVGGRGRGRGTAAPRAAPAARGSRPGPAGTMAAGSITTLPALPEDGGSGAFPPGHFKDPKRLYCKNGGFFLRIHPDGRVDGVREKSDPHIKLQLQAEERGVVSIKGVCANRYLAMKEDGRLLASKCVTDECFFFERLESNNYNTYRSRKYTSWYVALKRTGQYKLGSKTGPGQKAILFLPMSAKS

| Compound | composite z-score [1] | composite Z-score [2] | composite z-score [3] | composite z-score [4] | composite z-score [5] | composite z-score [6] | composite z-score [7] | composite z-score [8] | composite z-score [9] | composite z-score [10] | composite z-score [11] | composite z-score [12] | composite z-score [13] | composite z-score [14] | composite z-score [15] | composite z-score [16] | z-score [17] | composite z-score [18] | composite z-score [19] | z-score [20] |
| --- | --- | --- | --- | --- | --- | --- | --- | --- | --- | --- | --- | --- | --- | --- | --- | --- | --- | --- | --- | --- |
| CC(C)CON=C1C[C@@H](O)[C@@H](O)[C@@H]2[C@@H]3C(=O)N([C@@H](C)c4ccccc4)C(=O)[C@@H]3CC[C@@H]12 | 0.538 | -0.293 (inactive) | -0.145 | -0.153 | -0.139 | -0.039 | -0.0296 | 0.132 | 0.417 | 0.0928 | 0.0924 | 0.124 | -0.164 | 0.501 | -0.319 | 0.114 | -0.655 | -0.162 | 0.252 | 0.999 (inactive) |
| CC(CCN1CCCc2nc(C)c(C)cc21)=NO[C@H](C)c1cn([C@@H]2COC[C@H]2O)nn1 | -0.392 | 0.37 (inactive) | 0.106 | -0.0741 | 0.25 | -0.205 | 0.58 | 1.32 | 0.854 | 0.351 | 0.652 | 0.793 | 1.19 | 0.704 | 0.622 | 0.743 | -0.0769 | 0.764 | 0.205 | 0.711 (inactive) |
| C=CC[C@@H]1C=C[C@H](ON=C(C)CCN2CCCc3nc(C)c(C)cc32)[C@@H](CO)O1 | -0.858 | 2.94 (inactive) | 0.712 | 0.276 | -0.1 | 0.735 | 0.629 | 1.32 | 1.3 | -0.12 | 0.229 | 0.736 | 0.817 | -0.355 | 1.25 | 1 | 0.289 | 1.16 | -0.205 | 0.949 (inactive) |
| CC(CCN1CCc2nc(-c3ccccc3)c(-c3ccccc3)cc2C1)=NOC(C)CN1CCCc2nc(C)c(C)cc21 (stereo not given) | 0.682 | 0.944 (inactive) | 0.233 | -0.0278 | 0.369 | 1.09 | 0.506 | 1.29 | 0.219 | 1.08 | -0.929 | 1.15 | 0.382 | 0.96 | 0.94 | 0.541 | 3.46 | 0.659 | 0.379 | 0.397 (inactive) |
| COC(=O)[C@H](C)NC(=O)CCC1CC(OC(=O)NCc2ccc3c(c2)OCO3)CC2(CCCC(COC(=O)NCc3ccccc3)O2)O1 (stereo not given in full) | -0.372 | 0.264 (inactive) | -0.0072 | -0.156 | 0.192 | 0.849 | -0.0296 | 1.26 | 0.133 | 0.829 | 0.554 | 0.938 | -0.0996 | 0.332 | 0.653 | 0.718 | 1.05 | 0.827 | 0.0082 | 0.464 (inactive) |
